From PubChem
A selection: hits, their analogues and other compounds. The true share with any hit is near 19%.
DT40 TDP1 no CPT: qHTS for Inhibitors of human tyrosyl-DNA phosphodiesterase 1 (TDP1): qHTS in cells in absence of CPT | DT40 Tdp1-/- hTDP1 cells, no CPT, ATP luminescence, 48 h | AID 686978, 2013 | Potency, µM (top dose mostly 46.2 µM), for the others: at the highest dose activity change, negative = growth inhibition, actives largely listed as inhibitors | actives 15% (n = 420,000); also: potency is read from the fitted curve at half-maximal effect; nearly all actives have a fitted effect of over 55% in size
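DT40 Tdp1-/-;hTDP1 cells, no CPT (DMSO vehicle only), 400 cells/well; compounds pin-transferred; ≥48 hr, 37 °C; CellTiter-Glo 30 min RT dark, luminescence read.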
HT1080 IDH1KD tx: HT-1080 IDH1 knockdown cell toxicity (counter line) | HT-1080 IDH1 knockdown viability, ATP luminescence, 48 h | Potency, µM (top dose mostly 46.1 µM), inactives show at the top dose activity, negative = toxicity, hits mostly cytotoxic | actives 2% (n = 360,000);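 also: potency is read from the fitted curve at half-maximal effect; 0% = DMSO wells and -100% = cell-free medium wells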
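CellTiter-Glo luminescence after 48 h compound exposure at 37 degrees C of IDH1-knockdown HT-1080 cells in 5% FBS RPMI. %Activity scaled between DMSO wells and cell-free media wells, with curves fitted and assigned curve classes.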
IL-1B inflam inh: inflammasome signaling inhibition, IL-1 beta readout. activity change, % at 57.5 µM. THP-1 LPS/ATP IL-1B secretion, AlphaLISA, 16 h; active compounds read low. actives 4.7% (n = 360,000); in the data active = activity change below about -50%; inconclusive = mostly about -30% to -49%
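Secreted IL-1B measured by AlphaLISA bead assay after 16 h compound exposure of THP-1 cells; compounds (final up to 57.5 uM) added 1 h before LPS (250 ng/mL) and ATP (1.25 mM) stimulation; lower signal means less secretion.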
DT40 TDP1 CPT: growth inhibition of DT40 Tdp1-/-;hTDP1 cells with camptothecin (screen for TDP1 inhibitors); chicken DT40 Tdp1-/-;hTDP1 cells + 20 nM CPT, ATP luminescence, 48 h; Potency, µM (doses to about 46.2 µM), without a hit: at the top dose activity change, negative = growth inhibition, actives largely listed as inhibitors; actives 12% (n = 420,000); AID 686979; also: potency is read from the fitted curve at half-maximal effect; nearly all actives have a fitted effect of over 55% in size
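Chicken DT40 Tdp1-/- cells complemented with human TDP1, 400 cells/well, exposed to compounds plus 20 nM camptothecin for at least 48 h at 37 C; viability read as ATP content by CellTiter-Glo luminescence.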
HT1080-NT tox: kills 2HG-producing HT-1080-NT fibrosarcoma cells; actives 1.6% (n = 360,000); HT-1080-NT fibrosarcoma viability, CellTiter-Glo ATP luminescence, 48 h; Potency, µM (top dose mostly 46.1 µM), inactives show at the highest dose activity, negative = less viability, usual class: cytotoxic;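 also: NT is the 2HG producing partner of a matched IDH1 knockdown line; potency is read from the fitted curve at half-maximal effect; 0% = DMSO-treated cells and -100% = media-only wells without cells; nearly all actives have a fitted effect of over 55% in size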
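Viability by CellTiter-Glo luminescence after 48 h compound exposure at 37C of HT-1080-NT cells (750/well, RPMI, 5% FBS). % activity scaled between DMSO wells and medium-only wells, then curve-fitted and categorized by curve class.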
* marks the source's active call; other numbers are inactive results. Unless noted, calls follow the shape of the dose curve; as a rule, active = well fitted curve in the direction sought with a large enough effect; inconclusive = small, poorly fitted or top-dose-only effect, or another doubt; inactive = no such curve, though single readings can be large; an effect the other way counts as inactive or inconclusive. Unless noted, % is scaled to controls: 0 for no effect and ±100 for the full control effect.

How did CCn1c(CC(=O)Nc2ccc(F)cc2)nnc1SCC(=O)Nc1nnc(C)s1 do in these assays?
DT40 TDP1 no CPT: inconclusive; HT1080 IDH1KD tx: 2%; IL-1B inflam inh: -5; DT40 TDP1 CPT: -13%; HT1080-NT tox: -6%

Results for CCOc1ccc(-c2ccc(SCc3ccccn3)nn2)cc1 ?
DT40 TDP1 no CPT: 23µM*; HT1080 IDH1KD tx: -18%; IL-1B inflam inh: -12; DT40 TDP1 CPT: inconclusive; HT1080-NT tox: -11%

Results for CC(C)c1ccc(CNc2ccc([N+](=O)[O-])cn2)cc1 ?
DT40 TDP1 no CPT: inconclusive; HT1080 IDH1KD tx: inconclusive; IL-1B inflam inh: inconclusive; DT40 TDP1 CPT: -16%; HT1080-NT tox: inconclusive

How did Cc1cc(C)cc(NC2=C(c3ccccc3)C(=O)c3ccccc32)c1 do in these assays?
DT40 TDP1 no CPT: inconclusive; DT40 TDP1 CPT: 21µM*

How did Cc1cc2nc(-c3ccccc3Br)n(/C=C(\c3ccccc3)n3c(=O)[nH]c4ccccc43)c2cc1C do in these assays?
DT40 TDP1 no CPT: 23µM*; HT1080 IDH1KD tx: -15%; IL-1B inflam inh: -1; DT40 TDP1 CPT: 16µM*; HT1080-NT tox: -9%

Results for COc1ccc(NCc2nc3ccccc3n2CCOc2ccccc2C)cc1 ?
DT40 TDP1 no CPT: inconclusive; DT40 TDP1 CPT: 18µM*

Results for CC(C)(C)c1csc(NNC(=O)c2ccc(Br)cc2)n1 ?
DT40 TDP1 no CPT: inconclusive; HT1080 IDH1KD tx: 9.2µM*; IL-1B inflam inh: 93; DT40 TDP1 CPT: inconclusive; HT1080-NT tox: inconclusive

Results for CCOc1cc(C(=O)Nc2ccccc2N2CCN(S(C)(=O)=O)CC2)cc(OCC)c1OCC ?
DT40 TDP1 no CPT: inconclusive; HT1080 IDH1KD tx: 3%; IL-1B inflam inh: -29; DT40 TDP1 CPT: inconclusive; HT1080-NT tox: 4%

Results for Cc1ccc(C(C)C)c(OCC(=O)NC(=S)Nc2ccccc2N2CCOCC2)c1 ?
DT40 TDP1 no CPT: 16µM*; HT1080 IDH1KD tx: inconclusive; IL-1B inflam inh: 0; DT40 TDP1 CPT: 23µM*; HT1080-NT tox: inconclusive

Results for O=C1NC(=S)SC1=Cc1ccccc1Br ?
DT40 TDP1 no CPT: inconclusive; HT1080 IDH1KD tx: inconclusive; IL-1B inflam inh: -10; DT40 TDP1 CPT: inconclusive; HT1080-NT tox: inconclusive

What do the screens show for `CCC(C)NC(=O)Cn1c(=O)n(Cc2ccc(C(=O)NCCCOC)cc2)c(=O)c2ccccc21` (centres undefined)?
DT40 TDP1 no CPT: -8%; DT40 TDP1 CPT: -17%

How did COc1cc2c(cc1OC)CN(c1nc(CN3CCCCC3)nc3sc4c(c13)CCCC4)CC2 do in these assays?
DT40 TDP1 no CPT: inconclusive; HT1080 IDH1KD tx: 2%; IL-1B inflam inh: -11; DT40 TDP1 CPT: inconclusive; HT1080-NT tox: 5%

Results for CCOC(=O)C1=CN(Cc2ccco2)S(=O)(=O)NC1CC (centres undefined) ?
DT40 TDP1 no CPT: 5%; HT1080 IDH1KD tx: 2%; IL-1B inflam inh: 5; DT40 TDP1 CPT: -4%; HT1080-NT tox: 0%

What do the screens show for `COc1ccc(CNC(=O)c2cc3ccccn3n2)cc1OC`?
DT40 TDP1 no CPT: -11%; DT40 TDP1 CPT: -23%

Results for O=C(O)c1cccc(Nc2ccc([N+](=O)[O-])cn2)c1 ?
DT40 TDP1 no CPT: 13%; HT1080 IDH1KD tx: -9%; IL-1B inflam inh: 24; DT40 TDP1 CPT: -7%; HT1080-NT tox: -5%

What do the screens show for `CC(Sc1nnc(C2CC2)n1C1CC1)C(=O)N(C)C1(C#N)CCCCC1` (centres undefined)?
DT40 TDP1 no CPT: 1%; HT1080 IDH1KD tx: 4%; IL-1B inflam inh: 9; DT40 TDP1 CPT: -20%; HT1080-NT tox: 5%

How did CCCCCCCCCCCCCCCC[N+](C)(C)Cc1ccccc1 do in these assays?
DT40 TDP1 no CPT: 0.94µM*; DT40 TDP1 CPT: 1.2µM*

Results for COc1ccc(OC(C)C(=O)N(C)Cc2nc(-c3ccccc3)no2)cc1 (centres undefined) ?
DT40 TDP1 no CPT: inconclusive; HT1080 IDH1KD tx: 1%; IL-1B inflam inh: 34; DT40 TDP1 CPT: 3%; HT1080-NT tox: -1%

How did CN1/C(=C\C(=S)NC(=O)c2ccc([N+](=O)[O-])cc2)C(C)(C)c2ccccc21 do in these assays?
DT40 TDP1 no CPT: 23µM*; HT1080 IDH1KD tx: -1%; IL-1B inflam inh: 3; DT40 TDP1 CPT: 16µM*; HT1080-NT tox: -2%

How did [O-][n+]1c2ccccc2cc2ccccc21 do in these assays?
DT40 TDP1 no CPT: 9.2µM*; HT1080 IDH1KD tx: -1%; IL-1B inflam inh: -12; DT40 TDP1 CPT: inconclusive; HT1080-NT tox: -2%

How did C=CC(N)CCC(=O)O (centres undefined) do in these assays?
DT40 TDP1 no CPT: 0%; DT40 TDP1 CPT: -11%

How did CCOc1ccc(/C=C/c2ccc3ccccc3[n+]2C)cc1OCC do in these assays?
DT40 TDP1 no CPT: 2µM*; DT40 TDP1 CPT: 4µM*

Results for CCCC(=O)NCCCc1nc2ccccc2n1C ?
DT40 TDP1 no CPT: 3%; HT1080 IDH1KD tx: 12%; IL-1B inflam inh: 5; DT40 TDP1 CPT: -15%; HT1080-NT tox: 9%

How did Cc1cccc(CCN(CC(=O)NCc2ccc(F)cc2)C(=O)c2csnn2)c1 do in these assays?
DT40 TDP1 no CPT: inconclusive; HT1080 IDH1KD tx: -8%; IL-1B inflam inh: inconclusive; DT40 TDP1 CPT: -3%; HT1080-NT tox: -11%

How did Cc1cccc(C)c1NC(=O)CCCN1C(=O)CCn2nc(-c3cn(C)c4ccccc34)cc21 do in these assays?
DT40 TDP1 no CPT: 13µM*; DT40 TDP1 CPT: inconclusive

What do the screens show for `COc1ccc(-c2nn(C)c3sc(C(=O)N4CCN(c5cc(Cl)ccc5C)CC4)cc23)cc1OC`?
DT40 TDP1 no CPT: 18µM*; DT40 TDP1 CPT: 15µM*

Results for CC1CCN(C(=O)c2ccc(S(=O)(=O)Cc3ccccc3F)c([N+](=O)[O-])c2)CC1 ?
DT40 TDP1 no CPT: 16µM*; HT1080 IDH1KD tx: inconclusive; IL-1B inflam inh: -117*; DT40 TDP1 CPT: inconclusive; HT1080-NT tox: -14%

How did C=CCOc1ccc(C2/C(=C(\O)c3ccc4c(c3)CC(C)O4)C(=O)C(=O)N2CCN2CCOCC2)cc1OCC (centres undefined) do in these assays?
DT40 TDP1 no CPT: 0%; HT1080 IDH1KD tx: 6%; IL-1B inflam inh: 0; DT40 TDP1 CPT: 10%; HT1080-NT tox: 2%
